Where a name gives a salt, the structure may show the parent alone.

For this experiment, the system named is HL-1. As to the kind of experiment: relative cell viability (CellTiter-Glo) vs DMSO control (% of DMSO control); higher = more viable cells. Particulars: oxygen condition: hypoxia 48 h (1% O2) + reoxygenation 24 h; 1000 nM. In short, it runs like this: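 Plating of HL-1 mouse atrial cardiomyocytes at 1000 cells per well in 384-well plates was done together with compounds at 40, 200, 1000 or 5000 nM in 0.01% DMSO. A day later the cells faced 48 h of 1% O2 and then 24 h of reoxygenation, or matching normoxia. Viability was measured via CellTiter-Glo luminescence and set relative to vehicle-treated control cells.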
Consider `CCOc1nc2cccc(C(=O)OC(C)OC(=O)OC3CCCCC3)c2n1Cc1ccc(-c2ccccc2-c2nn[nH]n2)cc1` (centres undefined) [Candesartan cilexetil], for which the relative cell viability was determined as 97.6.

For `Nc1cc(N2CCCCC2)nc(N)[n+]1[O-]` [Minoxidil], the relative cell viability was 118.

As to `Cc1ccc(NC(=O)c2ccc(CN3CCN(C)CC3)cc2)cc1Nc1nccc(-c2cccnc2)n1` [Imatinib Mesylate], the relative cell viability was found to be 136.

`OCCN(CCO)c1nc(N2CCCCC2)c2nc(N(CCO)CCO)nc(N3CCCCC3)c2n1` [Dipyridamole]: the relative cell viability was found to be 93.7.

`Nc1ccn([C@@H]2O[C@H](CO)[C@@H](O)C2(F)F)c(=O)n1` [Gemcitabine HCl]: the relative cell viability came to 3.86.

On to `CCCCCCNC(=O)n1cc(F)c(=O)[nH]c1=O` [Carmofur], for which the relative cell viability was 51.6.

Turning to `CC(S)C(=O)NCC(=O)O` (centres undefined) [Tiopronin], the relative cell viability was found to be 104.

Consider `COc1cc(C(C)=O)ccc1OCCCN1CCC(c2noc3cc(F)ccc23)CC1` [Iloperidone], for which the relative cell viability turned out to be 107.

Consider `CCN1CCC[C@H]1CNC(=O)c1cc(S(N)(=O)=O)ccc1OC` [Levosulpiride], for which the relative cell viability was 105.

As for `NS(=O)(=O)Cc1noc2ccccc12` [Zonisamide], the relative cell viability amounted to 107.

Turning to `Cc1nc2n(c(=O)c1CCN1CCC(c3noc4cc(F)ccc34)CC1)CCCC2` [Risperidone], the relative cell viability worked out at 106.

With `Cc1c(OCC(F)(F)F)ccnc1C[S@@+]([O-])c1nc2ccccc2[nH]1` [Dexlansoprazole], the relative cell viability is 107.

`Cc1cc(N)c2ccccc2[n+]1CCCCCCCCCC[n+]1c(C)cc(N)c2ccccc21` [Dequalinium chloride]: the relative cell viability was 101.

Regarding `COc1cc2c(cc1OC)CC(=O)N(CCCN(C)C[C@H]1Cc3cc(OC)c(OC)cc31)CC2` [Ivabradine HCl], the relative cell viability is 107.

For the compound `CC(C)(Sc1cc(C(C)(C)C)c(O)c(C(C)(C)C)c1)Sc1cc(C(C)(C)C)c(O)c(C(C)(C)C)c1` [Probucol], the relative cell viability turned out to be 104.

Turning to `COc1cc([C@@H]2c3cc4c(cc3[C@@H](O[C@@H]3O[C@@H]5CO[C@@H](C)O[C@H]5[C@H](O)[C@H]3O)[C@H]3COC(=O)[C@H]23)OCO4)cc(OC)c1O` [Etoposide], the relative cell viability was 46.6.

Regarding `Cc1ccc(C(=O)c2cc(O)c(O)c([N+](=O)[O-])c2)cc1` [Tolcapone], the relative cell viability is 103.

Take `CC[C@]1(O)C[C@@H]2CN(CCc3c([nH]c4ccccc34)[C@@](C(=O)OC)(c3cc4c(cc3OC)N(C)[C@H]3[C@@](O)(C(=O)OC)[C@H](OC(C)=O)[C@]5(CC)C=CCN6CC[C@]43[C@@H]65)C2)C1` [Vinblastine]: the relative cell viability is 43.5.

As to `CN1CCC(=C2c3ccccc3CC(=O)c3sccc32)CC1` [Ketotifen fumarate], the relative cell viability came out at 101.

Turning to `CN(C)CC/C=C1/c2ccccc2COc2ccc(CC(=O)O)cc21` [Olopatadine hydrochloride], the relative cell viability was found to be 92.2.

As for `CCC[C@@H]1C[C@@H](C(=O)N[C@@H]([C@H]2O[C@H](SC)[C@H](O)[C@@H](O)[C@H]2O)[C@@H](C)O)N(C)C1` [Lincomycin hydrochloride], the relative cell viability was determined as 103.

`CO[C@H]1C[C@@H]2CC[C@@H](C)[C@@](O)(O2)C(=O)C(=O)N2CCCC[C@H]2C(=O)O[C@H]([C@H](C)C[C@@H]2CC[C@@H](OC(=O)C(C)(CO)CO)[C@H](OC)C2)CC(=O)[C@H](C)/C=C(\C)[C@@H](O)[C@@H](OC)C(=O)[C@H](C)C[C@H](C)/C=C/C=C/C=C/1C` [Temsirolimus]: the relative cell viability stood at 74.2.

Consider `Cc1[nH]c(=O)c(C#N)cc1-c1ccncc1` [Milrinone], for which the relative cell viability worked out at 105.

For `C=CC[N+]1([C@H]2C[C@H]3[C@@H]4CC[C@H]5C[C@H](O)[C@@H](N6CCOCC6)C[C@]5(C)[C@H]4CC[C@]3(C)[C@H]2OC(C)=O)CCCC1` [Rocuronium bromide], the relative cell viability was found to be 116.

Regarding `CCOc1ccc2ccccc2c1C(=O)N[C@@H]1C(=O)N2[C@@H]1SC(C)(C)[C@@H]2C(=O)O` [nafcillin sodium monohydrate], the relative cell viability turned out to be 105.

`CCOC(=O)[C@H](CCc1ccccc1)N[C@@H](C)C(=O)N1CCC[C@H]1C(=O)O` [Enalapril maleate]: the relative cell viability is 103.

Consider `COc1cccc2c1C(=O)c1c(O)c3c(c(O)c1C2=O)C[C@@](O)(C(=O)CO)C[C@@H]3O[C@H]1C[C@H](N)[C@@H](O)[C@H](C)O1` [Epirubicin Hydrochloride], for which the relative cell viability was determined as 107.

For `CC1=C(/C=C/C(C)=C/C=C/C(C)=C\C(=O)O)C(C)(C)CCC1` [Isotretinoin], the relative cell viability was found to be 105.

`Nc1c2c(nc3ccccc13)CCCC2` [Tacrine HCl]: the relative cell viability worked out at 81.2.

As to `O=P(O)(O)C(O)(Cn1ccnc1)P(=O)(O)O` [Zoledronic Acid], the relative cell viability worked out at 100.

`O=C(c1ccc(OCCN2CCCCC2)cc1)c1c(-c2ccc(O)cc2)sc2cc(O)ccc12` [Evista]: the relative cell viability was 106.

As for `CCCN(CCC)S(=O)(=O)c1ccc(C(=O)O)cc1` [Probenecid], the relative cell viability turned out to be 108.

For the compound `CS(=O)(=O)c1ccc(C2=C(c3ccccc3)C(=O)OC2)cc1` [Rofecoxib], the relative cell viability turned out to be 103.

In the case of `CN(C)c1nc(N(C)C)nc(N(C)C)n1` [Altretamine], the relative cell viability was determined as 115.

Turning to `Cc1cccc(C)c1OCC(C)N` (centres undefined) [Mexiletine HCl], the relative cell viability came out at 104.

Regarding `CCNC(=O)CCC/C=C\C[C@@H]1[C@@H](/C=C/[C@@H](O)CCc2ccccc2)[C@H](O)C[C@@H]1O` [Bimatoprost], the relative cell viability came to 108.

In the case of `C[C@]12CC[C@@H]3c4ccc(O)cc4C[C@@H](CCCCCCCCC[S+]([O-])CCCC(F)(F)C(F)(F)F)[C@H]3[C@@H]1CC[C@@H]2O` (some centres undefined) [Fulvestrant], the relative cell viability was determined as 110.

For the compound `CCc1c2c(nc3ccc(OC(=O)N4CCC(N5CCCCC5)CC4)cc13)-c1cc3c(c(=O)n1C2)COC(=O)[C@]3(O)CC` [Irinotecan HCl Trihydrate], the relative cell viability was found to be 64.6.

As for `Cc1cn(-c2cc(NC(=O)c3ccc(C)c(Nc4nccc(-c5cccnc5)n4)c3)cc(C(F)(F)F)c2)cn1` [Nilotinib], the relative cell viability stood at 107.

For the origin of these results see the supplement of paper PMC8371130.
